Results: the supplement of paper PMC13380429

System: Vero E6 infected with SARS-CoV-2
Experiment: inhibition of SARS-CoV-2 cytopathic effect; higher = more antiviral protection, active = above 15
Conditions: 48 h

| Structure (SMILES) | inhibition of SARS-CoV-2 cytopathic effect (1 nM) | inhibition of SARS-CoV-2 cytopathic effect (8.33 nM) | inhibition of SARS-CoV-2 cytopathic effect (100 nM) | inhibition of SARS-CoV-2 cytopathic effect (833.33 nM) | inhibition of SARS-CoV-2 cytopathic effect (10000 nM) |
| --- | --- | --- | --- | --- | --- |
| N#Cc1ccc2[nH]cc(CCCCN3CCN(c4ccc5oc(C(N)=O)cc5c4)CC3)c2c1 [vilazodone] | 0.76% (inactive) | 1.07% (inactive) | 0.51% (inactive) | 1.56% (inactive) | -3.06% (inactive) |
| CNC(=O)Oc1ccccc1OC(C)C [propoxur] | 2.55% (inactive) | 4.24% (inactive) | 3.02% (inactive) | 2.09% (inactive) | 2.81% (inactive) |
| Cn1c2cc([S+](C)[O-])sc2c2cnn(Cc3cccc(N)c3)c(=O)c21 (stereo not given) | -0.28% (inactive) | -0.88% (inactive) | 5.04% (inactive) | 3.73% (inactive) | 4.31% (inactive) |
| C[C@@H]1CC[C@H]2[C@@H](C)C(=O)O[C@@H]3O[C@@]4(C)CC[C@@H]1[C@]32OO4 [artemisinin] | 0.52% (inactive) | 0.05% (inactive) | 3.13% (inactive) | 3.83% (inactive) | 1.16% (inactive) |
| CC(C)NC(=N)NC(=N)Nc1ccc(Cl)cc1 [proguanil] | -0.7% (inactive) | 0.28% (inactive) | -0.95% (inactive) | -1.01% (inactive) | -5.67% (inactive) |
| CCN(CC)Cc1ccc2cc(COC(=O)Nc3ccc(C(=O)NO)cc3)ccc2c1 [givinostat] | -2.85% (inactive) | -0.88% (inactive) | -5.68% (inactive) | -19.8% (inactive) | -29.6% (inactive) |
| N[C@@H](C(=O)O)c1ccc(C(=O)O)c(C(=O)O)c1 (racemic) | 2.59% (inactive) | 0.287% (inactive) | 1.6% (inactive) | -2.93% (inactive) | -0.293% (inactive) |
| Cc1cc2c(OCC(CNC(C)(C)C)OC(=O)c3ccccc3)cccc2[nH]1 (stereo not given) [bopindolol] | -0.9% (inactive) | -1.91% (inactive) | -0.64% (inactive) | 0.54% (inactive) | 0.29% (inactive) |
| O=C(O)CCC/C=C\C[C@@H]1[C@@H](/C=C/[C@@H](O)COc2cccc(Cl)c2)[C@H](O)C[C@@H]1O (racemic) [cloprostenol-(+/-)] | -2.05% (inactive) | 0.95% (inactive) | 2.48% (inactive) | 5.03% (inactive) | 0.05% (inactive) |
| Cc1c(S(=O)(=O)O)oc2c1C(=O)C(=O)c1c-2ccc2c1CCCC2(C)C [sodium-tanshinone-II-A-sulfonate] | -6.63% (inactive) | -8.06% (inactive) | -4.77% (inactive) | -7.14% (inactive) | -10.1% (inactive) |
| CNC(=O)[C@@H](c1ccccc1)N1CCc2cc(OC)c(OC)cc2[C@@H]1CCc1ccc(C(F)(F)F)cc1 [almorexant] | 2.74% (inactive) | 2.39% (inactive) | 2.44% (inactive) | 1.95% (inactive) | 1.06% (inactive) |
| CCC(=O)Nc1cccc(Oc2nc(Nc3ccc(N4CCN(C)CC4)cc3OC)ncc2Cl)c1 | -2.36% (inactive) | -1.81% (inactive) | -3.83% (inactive) | -2.5% (inactive) | 1.78% (inactive) |
| CC(C)(Cc1ccc2ccccc2c1)NC[C@@H](O)COc1cccc(Cl)c1C#N | -1.61% (inactive) | 0.41% (inactive) | 0.1% (inactive) | 2.49% (inactive) | 62.5% (active) |
| Cc1ccc(O)c([C@H](CCN(C(C)C)C(C)C)c2ccccc2)c1 [tolterodine] | 2.11% (inactive) | 1.62% (inactive) | 1.96% (inactive) | -3.34% (inactive) | -2.67% (inactive) |
| O=C(O)[C@@H]1C[C@@H](C2CCCCC2)CN1C(=O)CP(=O)(O)CCCCc1ccccc1 [fosinoprilat] | -0.23% (inactive) | -5.78% (inactive) | -5.83% (inactive) | 0.83% (inactive) | 6.8% (inactive) |
| CN[C@@H](C)C(=O)N[C@H](C(=O)N1CCC[C@H]1C(=O)Nc1snnc1-c1ccccc1)C1CCCCC1 | 0.62% (inactive) | -0.64% (inactive) | -0.23% (inactive) | -0.79% (inactive) | -5.99% (inactive) |
| CCN(CC)CCN[C@@H](C(=O)OCCC(C)C)c1ccccc1 [camylofine-chlorhydrate] | -0.61% (inactive) | -0.68% (inactive) | -1.25% (inactive) | 0.17% (inactive) | -1.1% (inactive) |
| FC(F)(F)c1ccc(CNc2ccc(Cc3c[nH]c4ncc(Cl)cc34)cn2)cn1 [pexidartinib] | 0.78% (inactive) | 3.65% (inactive) | 0.98% (inactive) | 0.96% (inactive) | 11.6% (inactive) |
| CNC(=O)c1ccc(-c2cnc3ncc(Cc4ccc5ncccc5c4)n3n2)cc1F | 0.17% (inactive) | -1.02% (inactive) | -1.1% (inactive) | 2.22% (inactive) | 7.85% (inactive) |
| c1ccc2c(Oc3nc(Nc4ccc(N5CCOCC5)cc4)c4ncn(C5CCCCC5)c4n3)cccc2c1 [purmorphamine] | 0.27% (inactive) | 1.18% (inactive) | 0.24% (inactive) | 2.43% (inactive) | -5.44% (inactive) |

| Structure (SMILES) | inhibition of SARS-CoV-2 cytopathic effect (1 nM) | inhibition of SARS-CoV-2 cytopathic effect (8.33 nM) | inhibition of SARS-CoV-2 cytopathic effect (100 nM) | inhibition of SARS-CoV-2 cytopathic effect (833.33 nM) | inhibition of SARS-CoV-2 cytopathic effect (10000 nM) |
| --- | --- | --- | --- | --- | --- |
| COc1ccc2cc1Oc1cc3c(cc1OC)CC[N+](C)(C)[C@H]3Cc1ccc(cc1)Oc1c(OC)c(OC)cc3c1[C@@H](C2)[N+](C)(C)CC3 [metocurine] | -0.82% (inactive) | 0.93% (inactive) | 1.08% (inactive) | -3.28% (inactive) | -0.33% (inactive) |
| C[C@H]1C[C@@H]2[C@H]([C@@H](O)C[C@@]3(C)[C@H]2CC[C@]3(O)C(=O)COC(=O)CCC(=O)O)[C@@]2(C)C=CC(=O)C=C12 [methylprednisolone-sodium-succinate] | -0.2% (inactive) | 2.8% (inactive) | 0.5% (inactive) | -0.11% (inactive) | -2.89% (inactive) |
| O=c1c2ccccc2[se]n1-c1ccccc1 [Ebselen] | 2.29% (inactive) | 0.73% (inactive) | 0.59% (inactive) | 1.45% (inactive) | 1.28% (inactive) |
| CNC(=O)c1cc2c(cn1)[nH]c1ccccc12 | 1.51% (inactive) | -0.17% (inactive) | 1.17% (inactive) | -0.08% (inactive) | 1.58% (inactive) |
| Cc1cccn2c(=O)c(-c3nnn[nH]3)cnc12 [pemirolast] | -0.01% (inactive) | 0.57% (inactive) | 0.12% (inactive) | 3.15% (inactive) | -1.12% (inactive) |
| Cn1c(COP(=O)(NCCBr)NCCBr)cnc1[N+](=O)[O-] | -3.18% (inactive) | -1.04% (inactive) | 0.12% (inactive) | -0.54% (inactive) | -3.06% (inactive) |
| Oc1ccc([C@@H]2Oc3ccc(O)cc3[C@@H]3CCC[C@@H]32)cc1 [erteberel] | -2.79% (inactive) | 0.52% (inactive) | -1.51% (inactive) | -4.66% (inactive) | 2.31% (inactive) |
| Cc1c(O)c(=O)ccn1C [deferiprone] | 0.05% (inactive) | 0.64% (inactive) | 1.45% (inactive) | 3.35% (inactive) | 0.91% (inactive) |
| CCN(CC)CCCC(C)Nc1c2ccc(Cl)cc2nc2ccc(OC)cc12 (stereo not given) [mepacrine] | 3.59% (inactive) | 0.39% (inactive) | 5.65% (inactive) | 5.16% (inactive) | -17.4% (inactive) |
| CCN1CCN(C(=O)N[C@@H](C(=O)N[C@@H]2C(=O)N3C(C(=O)O)=C(CSc4nnnn4C)CS[C@H]23)c2ccc(O)cc2)C(=O)C1=O [cefoperazone] | -0.37% (inactive) | -0.65% (inactive) | 0.99% (inactive) | 3.89% (inactive) | 2.57% (inactive) |
| O=C1NC(=O)c2cc(Nc3ccccc3)c(Nc3ccccc3)cc21 | -1.24% (inactive) | 1.7% (inactive) | -0.24% (inactive) | 0.41% (inactive) | 1.85% (inactive) |
| NC(=O)Nc1sc(-c2ccc(F)cc2)cc1C(N)=O | 1.14% (inactive) | -0.06% (inactive) | -0.35% (inactive) | -3.05% (inactive) | -0.22% (inactive) |
| Clc1ccc(C2=CCC[C@H]3CC[C@@H]2N3)cn1 | -2.02% (inactive) | 2.33% (inactive) | -0.54% (inactive) | 0.15% (inactive) | -1.94% (inactive) |
| O=c1cc(N2CCOCC2)oc2c1ccc1ccccc12 | -1.26% (inactive) | 2.98% (inactive) | -0.06% (inactive) | 0.08% (inactive) | -1.32% (inactive) |
| CCc1cn([C@H]2C[C@H](O)[C@@H](CO)O2)c(=O)[nH]c1=O [edoxudine] | 2.72% (inactive) | 2.12% (inactive) | 0.77% (inactive) | 1.82% (inactive) | -0.51% (inactive) |
| Cc1ccccc1N(C)C(=O)c1ccc([S+]([O-])c2nccs2)c([N+](=O)[O-])c1 (stereo not given) | -0.08% (inactive) | -0.71% (inactive) | 1.56% (inactive) | 16.5% (active) | 12.2% (inactive) |
| CNC1CCCN(c2c(F)cc3c(=O)c(C(=O)O)cn(C4CC4)c3c2OC)C1 (stereo not given) [balofloxacin] | -2.96% (inactive) | 0.66% (inactive) | 1.91% (inactive) | 1.72% (inactive) | 2.43% (inactive) |
| CCNC(=O)N1CCN(CCCC(c2ccc(F)cc2)c2ccc(F)cc2)CC1 [amperozide] | -5.99% (inactive) | -8.04% (inactive) | -8.94% (inactive) | -7.67% (inactive) | -9.06% (inactive) |
| Cc1cccc(C(C)c2c[nH]cn2)c1C (stereo not given) [medetomidine] | 0.12% (inactive) | -1.31% (inactive) | -1.87% (inactive) | -1.95% (inactive) | -1.68% (inactive) |
